{"source": "PubChem BioAssay (EPA / NIEHS)", "note": "Results filed as inconclusive are left out. The source made the active and inactive calls. The calls were made as follows: active = hit-call score of the fitted dose curve at least 0.9, where 1 is the maximum; inconclusive = response in the unintended direction; inactive = score below 0.9."}
{"biological_target": "Bile acid receptor (Homo sapiens) (UniProt Q96RI1)", "sequence (Q96RI1 whole entry, looked up, the tested form may be a part)": "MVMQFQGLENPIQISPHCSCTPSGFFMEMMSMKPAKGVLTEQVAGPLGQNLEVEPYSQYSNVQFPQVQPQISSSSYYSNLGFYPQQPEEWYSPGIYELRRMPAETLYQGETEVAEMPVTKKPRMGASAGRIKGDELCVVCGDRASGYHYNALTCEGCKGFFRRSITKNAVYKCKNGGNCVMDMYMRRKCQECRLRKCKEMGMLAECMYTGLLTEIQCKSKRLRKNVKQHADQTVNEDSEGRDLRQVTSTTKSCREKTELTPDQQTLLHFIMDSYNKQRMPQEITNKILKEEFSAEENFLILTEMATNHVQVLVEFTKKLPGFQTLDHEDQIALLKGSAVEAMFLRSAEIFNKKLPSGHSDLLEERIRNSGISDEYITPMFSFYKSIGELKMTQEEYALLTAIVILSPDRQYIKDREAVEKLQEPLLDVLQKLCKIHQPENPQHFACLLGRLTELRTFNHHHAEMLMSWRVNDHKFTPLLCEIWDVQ", "test": "ATG_FXR_TRANS: Attagene TRANS-FACTORIAL HepG2 Assay for Farnesoid X Receptor (FXR) (AID 2282979);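 also: hits raise reporter mRNA above DMSO so AC50 marks FXR activation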", "conditions": "HepG2 Attagene TRANS FXR-GAL4 reporter transcription", "procedure": "ATG_TRANS is a cell-based, multiplexed-readout assay that uses HepG2, a human liver cell line, with measurements taken at 24 hours after chemical dosing in a 24-well plate.ATG_FXR_TRANS is one of 30 assay component(s) measured or calculated from the ATG_TRANS assay. It is designed to make measurements of mRNA induction, a form of inducible reporter, as detected with fluorescence intensity signals by Reverse transcription polymerase chain reaction (RT-PCR) and Capillary electrophoresis technology.Data from the assay component ATG_FXR_TRANS was analyzed into 1 assay endpoint. This assay endpoint, ATG_FXR_TRANS, was analyzed in the positive analysis fitting direction relative to DMSO as the negative control and baseline of activity. Using a type of inducible reporter, measures of mRNA for gain-of-signal activity can be used to understand the reporter gene at the transcription factor-level as they relate to the gene NR1H4. Furthermore, this assay endpoint can be referred to as a primary readout, because this assay has produced multiple assay endpoints where this one serves a reporter gene function. To generalize the intended target to other relatable targets, this assay endpoint is annotated to the nuclear receptor intended target family, where the subfamily is non-steroidal.\nHuman liver HepG2 cells are transiently transfected with multiple reporter transcription units (MRTUs) in 6-well plates using FuGene 6 reagent (Roche; 3 ml FuGene/1 mg DNA). The MRTU constructs are regulated by a cis-regulating element (promoter). […] A major difference between the CIS and TRANS system is that in CIS activities of endogenous TFs are measured, whereas the TRANS assay evaluates changes in activities of exogenous, chimeric NR-Gal4 proteins. […] At the end of 24 hour incubation, total RNA was isolated using TriZol reagent (Invitrogen). The isolated RNA is then reverse-transcribed using oligo(dT) primer and Mo-MLV reverse transcriptase (Invitrogen) with DNAse I (Ambion) treatment for 30 min. The one-tenth of the produced cDNA was amplified by PCR using Taq DNA polymerase (Invitrogen) and two reporter sequence-specific primers. The PCR products were fluorescently labeled by primer extension with 6-arboxyfluorescein (6-FAM) 5'-labeled reporter sequence-specific primer (2 min at 95 C, 20 s at 68 C and 10 min at 72 C) and these products were digested with 5U of HpaI (New England Biolabs) for 2h at 37 C. The fragments were purified using Qiaquick PCR columns (Qiagen), analyzed on an ABI 3130xL genetic analyzer (Applied Biosystems) with peak positions identified by using a set of X-rhodamine (ROX)-labeled MapMarker1000 molecular weight standards (BioVentures). The raw capillary electrophoresis data was processed using Attagraph software (Attagene)."}
{"smiles": "CO/N=C(/C1=NOCCO1)c1ccccc1Oc1ncnc(Oc2ccccc2Cl)c1F", "outcome": "inactive"}
{"smiles": "COP(=S)(OC)Oc1ccc([N+](=O)[O-])c(C)c1", "outcome": "inactive"}
{"smiles": "COCc1cnc(C2=NC(C)(C(C)C)C(=O)N2)c(C(=O)O)c1", "note": "(configuration not stated)", "outcome": "inactive"}
{"smiles": "CCC(C)n1c(=O)[nH]c(C)c(Br)c1=O", "note": "(configuration not stated)", "outcome": "inactive"}
{"smiles": "COc1cc(OC)nc(NC(=O)NS(=O)(=O)c2ncccc2OCC(F)(F)F)n1", "outcome": "inactive"}
{"smiles": "O=P(O)(O)CCCl", "outcome": "inactive"}
{"smiles": "CCOc1nc(F)cc2nc(S(=O)(=O)Nc3c(Cl)cccc3Cl)nn12", "outcome": "inactive"}
{"smiles": "CC(C)C1(C)N=C(c2ncccc2C(=O)O)NC1=O", "note": "(configuration not stated)", "outcome": "inactive"}
{"smiles": "CC1(C)C(C(=O)OC(C#N)c2cccc(Oc3ccccc3)c2)C1(C)C", "note": "(configuration not stated)", "outcome": "inactive"}
{"smiles": "Clc1cccc(C(Cl)(Cl)Cl)n1", "outcome": "inactive"}
{"smiles": "CN=C=S", "outcome": "inactive"}
{"smiles": "CS(=O)(=O)c1ccc(C(=O)C2C(=O)CCCC2=O)c([N+](=O)[O-])c1", "outcome": "inactive"}
{"smiles": "CCCCOCN(C(=O)CCl)c1c(CC)cccc1CC", "outcome": "inactive"}
{"smiles": "COCC(=O)N(c1c(C)cccc1C)C(C)C(=O)OC", "note": "(configuration not stated)", "outcome": "inactive"}
{"smiles": "CC(C)=CC1C(C(=O)OCc2coc(Cc3ccccc3)c2)C1(C)C", "note": "(configuration not stated)", "outcome": "inactive"}
{"smiles": "CNC(=O)Oc1cccc2ccccc12", "outcome": "inactive"}
{"smiles": "Cc1nc(N(C)C)nc(OC(=O)N(C)C)c1C", "outcome": "inactive"}
